PubChem BioAssay AID894 (National Center for Advancing Translational Sciences (NCATS), 2007)
About 6,500 (4.3%) of roughly 150,000 compounds were called active. About 12% were inconclusive and are not listed. The call rests on the fitted dose curve; in most records, active means well fitted inhibition curve with a large enough effect (not every such curve was filed as active); inconclusive means small, poorly fitted or top-dose-only effect, or another doubt; inactive means no such curve, though single readings can be large or run the other way. Shown is part of a subset that was picked to be rich in actives.

molecular target: 15-hydroxyprostaglandin dehydrogenase [NAD(+)] (Homo sapiens) (UniProt P15428); assay: qHTS Assay for Inhibitors of HPGD (15-Hydroxyprostaglandin Dehydrogenase); settings: purified HPGD, NADH fluorescence kinetic, PGE2 substrate; activity change, negative = inhibition: stronger effect = lower value
Sequence (P15428 whole entry, looked up): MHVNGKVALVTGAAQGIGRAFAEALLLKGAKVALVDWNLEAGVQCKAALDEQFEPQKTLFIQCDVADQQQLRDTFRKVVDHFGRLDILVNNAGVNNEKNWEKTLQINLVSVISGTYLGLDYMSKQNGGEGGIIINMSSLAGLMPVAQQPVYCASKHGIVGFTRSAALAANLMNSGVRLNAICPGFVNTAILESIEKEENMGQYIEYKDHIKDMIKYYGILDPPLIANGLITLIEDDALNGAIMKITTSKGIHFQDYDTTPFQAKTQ
Procedure, shortened: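 20 nM HPGD preincubated 15 min at room temperature with compound in 50 mM Tris-HCl pH 8, 0.01% Tween 20. Started with 1 mM NAD+ and 30 uM prostaglandin E2; NADH fluorescence (360/450 nm) read 5 times over 30-s intervals, last minus first.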
On the % scale 0 is the no-effect control and ±100 the full control effect; potency means the concentration at half of the fitted maximal effect.

Compound | activity change, negative = inhibition | Potency
COC(=O)c1cc2nc(-c3ccccc3)cc(C(F)(F)F)n2n1 | -14.5% (inactive) | 
Nc1nnc(SCCN2C(=O)c3ccccc3S2(=O)=O)s1 | -12.2% (inactive) | 
CN(C)c1ccc(-n2cccc2/C=N/n2cnnc2)cc1 | -4.13% (inactive) | 
COc1ccc(-n2c(=S)[nH]c3sc4c(c3c2=O)CCc2ccccc2-4)cc1 |  | 12.6 µM (active)
O=C(Nc1ccccc1N1CCN(C(=O)c2ccccc2)CC1)c1ccc2c(c1)OCO2 | -1.04% (inactive) | 
CC(C)(C)c1nc(NCC2CCCO2)c2nnn(Cc3ccccc3)c2n1 (stereo not drawn) | -9.49% (inactive) | 
COc1cc(C2CC(=O)N3CN(Cc4ccccc4)CSC3=C2C#N)ccc1OCc1ccccc1 (stereo not drawn) |  | 10 µM (active)
COc1ccc(/C=C(\C#N)C(=O)NCCCn2ccnc2)cc1 | -18.4% (inactive) | 
O=C(CNS(=O)(=O)c1ccc(Br)s1)NCc1ccc2c(c1)OCO2 | -7.58% (inactive) | 
COC(=O)C/C=C/[C@@H](C)[C@H](NC(=O)OCC(Cl)(Cl)Cl)c1ccccc1 | -2.46% (inactive) | 
CCC(C)(C)c1ccc(Oc2ccc(NC(=O)COC(=O)C3=COCCO3)cc2)cc1 |  | 14.1 µM (active)
O=C(NN1C(=O)C2C3C=CC(O3)C2C1=O)c1ccncc1 (stereo not drawn) | 2.88% (inactive) | 
CN(C)C(=O)c1ccc2c(c1)C1C3CCC(C3)C1C(c1ccccc1)N2 (stereo not drawn) | -9.73% (inactive) | 
CCOc1ccc(/C=N/NC(N)=S)cc1 | -6.57% (inactive) | 
Cc1nnnn1/C(=C\c1ccccc1)C(=O)OCC(=O)N1CC2(C)CC1CC(C)(C)C2 (stereo not drawn) | -7.09% (inactive) | 
COc1cc2ccccc2cc1C(=O)Nc1ccc(S(=O)(=O)Nc2cc(C)on2)cc1 |  | 20 µM (active)
CS(=O)(=O)N(Cc1ccccc1)c1ccc(C(=O)NN=C2CCCCCC2)cc1 | -5.89% (inactive) | 
CCSC(C)CC1C/C(=N/O)c2c(C)noc2C1 (stereo not drawn) |  | 25.1 µM (active)
O=C(NCC1CCCO1)c1ccc2ccccc2n1 (stereo not drawn) | -27.3% (inactive) | 
CC1=C(C/C=C(\C)CCCC(C)CCCC(C)CCCC(C)C)C(=O)c2ccccc2C1=O (stereo not drawn) | -10.7% (inactive) | 
Nc1nc(SCC(=O)NN(c2ccccc2)c2ccccc2)n[nH]1 | -3.02% (inactive) | 

Compound | activity change, negative = inhibition | Potency
O=C(Nc1nnc(SCc2ccc(Cl)cc2Cl)s1)C1COc2ccccc2O1 (stereo not drawn) | -24% (inactive) | 
Cc1ccc(C2C3=C(Nc4[nH]n(-c5ccccc5)c(=O)c42)c2ccccc2C3=O)cc1 (stereo not drawn) | -23.6% (inactive) | 
Clc1ccccc1CSc1nnc(-c2ccco2)c(-c2ccco2)n1 |  | 12.6 µM (active)
CCOC(=O)c1sc(NC(=O)CSc2nc(C)cc(C(F)(F)F)n2)c(C#N)c1C |  | 3.55 µM (active)
O=C(O)C1CCN(c2ncnc3ccc(-c4ccccc4C(F)(F)F)cc23)CC1 |  | 1.26 µM (active)
Cc1cc(Cl)ccc1NC(=S)NCCCN1CCCC1=O | -1.25% (inactive) | 
C[C@@H](O)c1nc2ccccc2n1N | -7.02% (inactive) | 
COc1ccc(-n2c(C)csc2=S)cc1 | -9.23% (inactive) | 
Cc1cccc(N2C(=O)SC(N(CC(=O)O)c3cccc(C)c3)C2=O)c1 (stereo not drawn) | -14.2% (inactive) | 
O=C(Nc1ccccc1)Nc1ccccc1C(=O)NCc1ccco1 | -6.05% (inactive) | 
CSCCC(NC(=O)COc1ccccc1)C(=O)Nc1ccc(C)cc1 (stereo not drawn) | -0.719% (inactive) | 
Cc1cc(C)nc(NC(=O)c2cccc([N+](=O)[O-])c2)c1 | -3.35% (inactive) | 
CCOc1ccc(NC(=O)c2ccc(CSc3nnnn3C)cc2)cc1 | -4.67% (inactive) | 
O=C(COC(=O)c1cc(-c2cccs2)nn1-c1ccccc1)Nc1cc([N+](=O)[O-])ccc1Cl | -0.873% (inactive) | 
C/C(=C\c1ccccc1)C1NC(=O)c2c(sc3c2CCCC3)N1 (stereo not drawn) | -3.55% (inactive) | 
O=C(Oc1ccccc1C(=S)N1CCCCC1)c1cc([N+](=O)[O-])cc([N+](=O)[O-])c1 |  | 14.1 µM (active)
Cc1nnc(SCC(=O)Nn2cnnc2)s1 | -0.465% (inactive) | 
Cc1ccc(C(=O)OCC(=O)NCc2ccc3c(c2)OCO3)s1 | -10.3% (inactive) | 
COC(=O)c1ccc(NC(=O)Nc2ccc(C)cc2)cc1 | -17.3% (inactive) | 
COc1cc(/C=N/n2c(C)n[nH]c2=S)ccc1OCc1ccccc1 |  | 5.62 µM (active)
CCOC(=O)Nc1ccccc1N1C(=O)c2ccccc2C1=O | -2.62% (inactive) | 

Compound | activity change, negative = inhibition | Potency
COc1cc(OC)cc(-c2nc3ccccc3c(=O)n2NC(=O)c2cccnc2Cl)c1 | -8.81% (inactive) | 
CCN1C(=O)N[C@@H](CCc2ccccc2)C(C(=O)OC)=C1C | -3.92% (inactive) | 
N#Cc1ccc(N2Cc3ccccc3/C2=N/C(=O)Nc2ccc(Cl)cc2)cc1 | -24.3% (inactive) | 
Cc1onc(-c2ccccc2)c1C(=O)N1CCOCC1 | 0.967% (inactive) | 
CCNC(=S)N(CCc1c(C)[nH]c2ccc(C)cc12)Cc1ccco1 | -13.1% (inactive) | 
NS(=O)(=O)c1ccc(CCNC(=O)Nc2ccc(Cl)cc2)cc1 | -8.27% (inactive) | 
CC(=O)Nc1cc(C(=O)O)ccc1S(=O)(=O)c1ccc(Cl)cc1 | -9.11% (inactive) | 
O=C(/C=C/c1ccccc1[N+](=O)[O-])NCC1CCCO1 (stereo not drawn) |  | 4.47 µM (active)
CCCc1[nH]nc2c1C(C1CC=CCC1)C(C#N)=C(N)O2 (stereo not drawn) | -1.94% (inactive) | 
Cc1ccc2sc(NNC(=O)c3ccc4c(c3)OCCO4)nc2c1C |  | 11.2 µM (active)
COc1ccc(NC(=O)CSc2nc(NS(=O)(=O)c3ccc(C)cc3)cc(=O)[nH]2)cc1 | -10.9% (inactive) | 
COc1ccc(C)cc1NC(=O)CSc1ccc(Cl)cc1 | -13.4% (inactive) | 
Cc1c(Cl)cccc1NC(=O)Nc1ccc(C(=O)N2CCCC2)cc1 |  | 14.1 µM (active)
CCOC(=O)NCc1ccc2c(c1)OCO2 | -9.86% (inactive) | 
CN(Cc1ccccc1)C(=O)COc1ccccc1 | -21.3% (inactive) | 
Cc1c(NC(=O)CCCOc2ccccc2)cccc1[N+](=O)[O-] | -12.9% (inactive) | 
O=C(c1ccccc1-c1ccccc1)N1CCOCC1 | -1.91% (inactive) | 
Cc1ccccc1OCC(=O)Nc1nc(C)c(C(=O)N(C)C)s1 | -1.51% (inactive) | 
COc1cc(OC)cc(C(=O)NCCSCc2ccco2)c1 |  | 20 µM (active)
CC(C)(C)CC(C)(C)NCC(O)COCCOc1ccc(Br)cc1 (stereo not drawn) | -5.61% (inactive) | 
CCc1ccc(NC(=O)CC2C(=O)NCCN2C(=S)Nc2ccccc2)cc1 (stereo not drawn) | -10.9% (inactive) | 
